Laboratory results: PubChem BioAssay AID2685 (National Center for Advancing Translational Sciences (NCATS), 2010)
The campaign covered roughly 320,000 compounds. About 2,100 (0.66%) were called active. Roughly 53% stayed inconclusive and do not appear here. Calls come from the whole dose curve; as a rule, active = well fitted inhibition curve with a large enough effect in the signal ratio, with a control signal flat (not every such curve was filed as active); inconclusive = small, poorly fitted or top-dose-only effect, or effect the other way, or a change in a side signal; inactive = flat fitted curve, though single readings scatter; the % refers to the signal ratio. The full list was thinned out, with actives kept by preference.

Experiment: qHTS Assay for Lipid Storage Modulators in Drosophila S3 Cells;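 for cell number change: cells counted by Cell Tracker Red CMTPX staining in the red channel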; for lipid storage change, negative = inhibition: % is set by controls: 0 for no effect and ±100 for the full control effect
Settings: BODIPY lipid droplet fluorescence, 18-24 h, cells fed with added oleic acid; cell number change: measured here: cell count max response; series mostly up to 46.1 µM; lipid storage change, negative = inhibition: at the top concentration
Method in brief: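 Drosophila S3 cells got compounds at several concentrations plus oleic acid (400 uM solution). Laser-scanning cytometry with 488 nm excitation read lipid droplets at 500-530 nm and cells at 575-640 nm. Percent activity was relative to 20 uM Triacsin C.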
Potency is the fitted concentration of half-maximal effect.

| SMILES | lipid storage change, negative = inhibition | cell number change [%] | outcome | Potency |
| --- | --- | --- | --- | --- |
| COc1cccc(N2CCN(C(C)C(=O)NC34CC5CC(CC(C5)C3)C4)CC2)c1 (stereo unspecified) | – | -27.6 | – | 1.3 µM (active) |
| CCOC(=O)C1Cc2ccccc2C(=O)O1 (stereo unspecified) | -4.22% (inactive) | 3.62 | – | – |
| Cc1ccc(S(=O)(=O)NCCC(=O)NCCCSc2ccccc2)cc1 | – | -14.6 | – | 16.4 µM (active) |
| Cc1cccc(OCC(=O)NCc2cc(C)nc3ccccc23)c1 | 5.62% (inactive) | -5.05 | – | – |
| COc1ccc(S(=O)(=O)Nc2c(C(=O)O)[nH]c3ccccc23)cc1OC | 25.4% (inactive) | 2.12 | – | – |
| CC(C)(CO)NC12CC3CC(CC(C3)C1)C2 | – | -20.6 | – | 0.058 µM (active) |
| COC(=O)c1cccc(NC(=O)CN2CCN(c3ccc(OC)cc3)CC2)c1 | – | 6.81 | inactive | – |
| CCC(C)C(=O)Nc1ccc(OC)cc1OC (stereo unspecified) | – | 17.4 | – | 23.1 µM (active) |
| O=[N+]([O-])c1cccc(OCCN2CCC(Cc3ccccc3)CC2)c1 | 24.8% (inactive) | 10.2 | – | – |
| Cc1cc(C(=O)COC(=O)/C=C/c2cccc(F)c2)c(C)n1C | 7.92% (inactive) | 5.66 | – | – |
| S=C(NCc1ccccc1)N1CCn2cccc2C1c1ccncc1 (stereo unspecified) | 5.38% (inactive) | 5.96 | – | – |
| CCOc1ccc(NC(=O)Nc2ccc(NC(C)=O)cc2)cc1 | 3.13% (inactive) | 11 | – | – |
| CC(=O)Nc1ccc(S(=O)(=O)n2cnc3ccccc32)cc1 | – | 13.3 | inactive | – |
| O=C(c1ccccc1)N1N=C(c2ccco2)CC1c1cccs1 (stereo unspecified) | -0.755% (inactive) | 16.1 | – | – |
| O=C(NNS(=O)(=O)c1ccccc1)c1ccc([N+](=O)[O-])cc1 | – | 3.57 | inactive | – |
| OCCC1CN(Cc2cnc(-c3ccccc3)s2)CCN1Cc1ccccc1 (stereo unspecified) | -1.73% (inactive) | -2.24 | – | – |
| C[C@H]1CC[C@@]2(O[C@@H](CCO)C[C@@H](O)[C@@H]2O)O1 | -0.85% (inactive) | 10.3 | – | – |
| Cc1ccc(/C=N/NC(=O)c2ccc(Br)o2)s1 | – | -8.7 | – | 3.66 µM (active) |
| Cn1c(=O)c2c(nc(NCCCO)n2C/C=C/c2ccccc2)n(C)c1=O | – | -27.3 | – | 9.2 µM (active) |
| COc1ccccc1NC(=O)c1c(Nc2ccccc2C)sc(C(=O)Nc2cccc(Cl)c2)c1N | – | -26.6 | – | 1.64 µM (active) |
| O=C1CCCN1CCCNC(=S)Nc1ccccc1 | 15.3% (inactive) | -7.97 | – | – |
| CCOc1ccc(-c2ccc(/C=C3/C(=N)N4C=CSC4=NC3=O)o2)c([N+](=O)[O-])c1 | – | 4.83 | inactive | – |
| CCOC(=O)C(=NC(C)CC)NNc1cccc(C(F)(F)F)c1 (stereo unspecified) | -2.64% (inactive) | 0.302 | – | – |
| CC1CC(C)CN(C(=O)CNC(=O)c2sc3ccccc3c2Cl)C1 (stereo unspecified) | – | -1.35 | – | 1.46 µM (active) |
| C1CCC(Nc2nc3nonc3nc2N2CCSCC2)C1 | 1.7% (inactive) | -7.42 | – | – |
| CCN(CC)S(=O)(=O)c1cc(OC)c(Cl)cc1OC | – | 14.5 | inactive | – |
| Cc1cccc(NC(=O)C2C(c3ccccc3)C2(Cl)Cl)c1C (stereo unspecified) | -1.24% (inactive) | 10.7 | – | – |

| SMILES | lipid storage change, negative = inhibition | cell number change [%] | outcome | Potency |
| --- | --- | --- | --- | --- |
| O=C(CN1C(=O)COc2ccccc21)N1CCCc2ccccc21 | -23.7% (inactive) | 11.3 | – | – |
| COc1ccc(-c2[nH]ncc2/C=N/NC(=O)c2ccc(Br)cc2)c(OC)c1 | 15.5% (inactive) | 3.28 | – | – |
| CC(=O)N1CCC(N2CCN(c3ccccc3F)CC2)CC1 | -6.18% (inactive) | -0.227 | – | – |
| O=C(O)C(C(O)c1ccc([N+](=O)[O-])cc1)[n+]1ccccc1 (stereo unspecified) | 10.3% (inactive) | 27.3 | – | – |
| O=C(NC1CCCCC1)N(CCN1CCCC1)Cc1cc2cc3c(cc2[nH]c1=O)OCCO3 | – | – | inactive | – |
| Cc1cc(N2CCN(c3ccccc3)CC2)n2cc(-c3ccccc3)nc2n1 | 0.159% (inactive) | 0.751 | – | – |
| Cn1c(N)c(C(=O)COC(=O)c2ccc(Cl)c(S(=O)(=O)N3CCCC3)c2)c(=O)n(C)c1=O | -8.77% (inactive) | 1.25 | – | – |
| N#Cc1ccc(-c2csc(-c3ccno3)n2)cc1 | 7.03% (inactive) | 9.9 | – | – |
| CC(C)n1c(N2CCN(C(=O)NCc3ccccc3)CC2)nc2ccccc21 | – | -4.04 | inactive | – |
| O=c1[nH]c(CN2CCN(c3ccc(F)cc3)CC2)nc2ccccc12 | 9.13% (inactive) | -21.1 | – | – |
| CC(=O)c1nnn(-c2ccccc2C#N)c1C | -0.571% (inactive) | 25.6 | – | – |
| Cc1ccc(NC(=O)CCC(=O)OCCCC(F)(F)C(F)(F)F)cc1 | -0.336% (inactive) | -12.9 | – | – |
| COc1ccccc1C(=O)NC(=O)COC(=O)c1oc2ccccc2c1C | -2% (inactive) | 20 | – | – |
| COc1ccc2nc(N3C(=O)/C(=C/c4ccc(Cl)cc4)NC3=S)sc2c1 | 23.2% (inactive) | 28.8 | – | – |
| CC1CCCC(C)N1C(=O)CSc1nnc(NC(=O)c2cccs2)s1 (stereo unspecified) | 13% (inactive) | 3.67 | – | – |
| O=C(Nc1ccc(N2CCOCC2)cc1)C1CC(=O)N(c2ccc(F)cc2)C1 (stereo unspecified) | -18.1% (inactive) | 18.8 | – | – |
| Cn1nc(-c2ccc(C(=O)NCCO)cc2)c2ccccc2c1=O | 2.9% (inactive) | -4.78 | – | – |
| COc1ccc(OC)c(CN2CCN(CCCc3ccccc3)C(CCO)C2)c1 (stereo unspecified) | 0.843% (inactive) | 25.4 | – | – |
| CCOc1ccc(NC(=O)c2ccco2)cc1S(=O)(=O)N1CCCC1 | – | 3.85 | inactive | – |
| Cc1ccccc1C(=O)NC1CCN(CC(=O)NCc2ccccc2)CC1 | -3.57% (inactive) | 13.5 | – | – |
| Nc1nnc(SCC(=O)Nc2ccc(Cl)c(C(=O)O)c2)s1 | -24.1% (inactive) | -0.289 | – | – |
| COc1cccc(C(=O)Nc2ccc(C3CC3(Cl)Cl)cc2)c1 (stereo unspecified) | 15.6% [at 9.22 µM] (inactive) | – | – | – |
| CCC(C)NC(=O)CSc1nc2ccccc2c(=O)n1CCCN1CCCCC1 (stereo unspecified) | 24.2% (inactive) | -2.07 | – | – |
| Cc1cc(C)cc(NC(=O)C(=S)NCc2ccccc2)c1 | – | 9.48 | inactive | – |
| COc1ccc(/C=C/C(=O)c2ccc(Cl)cc2)c(OC)c1 | -3.9% (inactive) | -5.6 | – | – |
| CCN1CCN(Cc2c(C(=O)N/N=C(\C)c3ccc(Cl)c(Cl)c3)nnn2-c2nonc2N)CC1 | -18.5% (inactive) | -0.855 | – | – |
| CCOC(=O)/C(=N/Nc1ccc(OC)cc1)N1CCCc2ccccc21 | 12% (inactive) | -4.8 | – | – |
